# From PubChem BioAssay (NCATS)
# Inconclusive results are not listed. Entries that show only a call come without a potency. Active and inactive are the calls of the source. The call rests on the fitted dose curve; in most records, active means well fitted activation curve with a large enough effect; inconclusive means small, poorly fitted or top-dose-only effect; inactive means no such curve, though single readings can be large or run the other way. Peptide text beside a SMILES is read from it. * marks the point of attachment. Hexanoyl = CCCCCC(=O)*
# Test: Redox Reaction Profiling qHTS: Assay Interference Panel against the NCATS CANVASS Library (AID 1347401)
# Conditions: resazurin-DTT redox cycling, fluorescence, 15 min; series mostly up to 57.1 µM
# Text: Natural products and their derivatives continue to be wellsprings of nascent therapeutic potential. However, many laboratories have limited resources for biological evaluation, leaving their previously isolated or synthesized compounds largely or completely untested. To address this issue, the Canvass library of natural products was assembled (https://tripod.nih.gov/canvass), in collaboration with academic and industry researchers, for quantitative high-throughput screening (qHTS) across a diverse set of cell-based and biochemical assays. The pure (>85% purity by liquid chromatography/mass spectrometry [LC/MS]) Canvass library of 346 natural products were submitted by 45 academic laboratories and companies around the world. We collected pure natural products to circumvent deconvolution and structure elucidation due to time and resource limitations. The library was formatted into 1536-well plates and evaluated in 50 qHTS (in an 11-pnt concentration series) bioassays with broad scope of disease-relevant mechanisms. The resulting data set from 50 different assays was then systematically analyzed to identify overall trends and specific natural products with interesting biological activities. Reported herein are the results of each individual qHTS and their corresponding assay protocol. This profiling assay measures the resazurin-to-resorufin redox reaction in the presence of DTT and compound, and serves as a useful surrogate assay for measuring potential compound redox liability National Center for Advancing Translational Sciences (NCATS), Rockville, MD National Institute of Health (NIH), Bethesda, Maryland
# Redox Profiling assay protocol: 1. In a black-solid bottom, medium binding, 1536-well plates (Greiner 789176), 4 uL of [1x] 5uM Resazurin + 200 uM DTT + buffer (50 mM HEPES pH 7.3 + 50 mM NaCl) was dispensed (into columns 1 - 48, rows 1 - 32) using a BioRAPTR FRD dispenser (Beckman Coulter). 2. 23 nL of compounds were pin transferred into the assay plates (columns 5 - 48) using the Kalypsis pin tool (Wako USA) equipped with a 1536-well pin heads. This yields a final concentration range of 0.002 - 127 uM. Control compound Chloranil (NCGC00091254-06) was also pinned (23 nL) into column 2, rows 1 - 32 (working concentration 10 mM, 1:2 dilution; 16 points titrations; n = 2). The final concentration range for the Chloranil was 0.002 to 57.2 uM. For 100% activation control, a single dose of 23 nL Chloranil (350 uM working concentration) was pinned to columns 3 and 4, rows 1-32 for a final concentration of 2 uM. 3. The assay plates were centrifuged for 15 seconds at 1000 rpm. 4. An initial fluorescence readout was obtained using the ViewLux plate reader (PerkinElmer) using a 525 nm excitation and a 598 nm emission filters. 5. The assay plates were incubated for 15 minutes in the dark. 6. After incubation, the final fluorescence readout was obtained using the ViewLux plate reader (PerkinElmer) using a 525 nm excitation and a 598 nm emission filters.
# Potency means the concentration at half of the fitted maximal effect.
row,Structure (SMILES),Potency
1,CCC(=O)N[C@@H](C[C@H](C)C(Cl)(Cl)Cl)C(=O)N1C(=O)C=C(OC)[C@@H]1C[C@H](C)CCl,inactive
2,C=C[C@@](C)(O)CC[C@@H]1[C@@]2(C)CCCC(C)(C)[C@@H]2CC[C@@]1(C)O,inactive
3,C[C@H](CCC(O)C(C)(O)CO)[C@@]1(O)CC[C@@]2(C)C3=C(CC[C@@]21C)[C@@]1(C)CCC(OC(=O)CCC(=O)O)C(C)(C)[C@@H]1CC3 (stereo not given in full),inactive
4,COc1ccc2[nH]c3c(c2c1)CCN1C[C@H]2C[C@@H](OC(=O)c4cc(OC)c(OC)c(OC)c4)[C@H](OC)[C@@H](OC)[C@H]2C[C@H]31,inactive
5,C=C[C@](Cl)(CBr)CCC=C(C)C,inactive
6,C=C[C@]1(C)CC[C@@H]([C@H](C)C(=O)CC=C(C)C)O1,inactive
7,CO[C@H]1[C@@H](OC(=O)/C(C)=C\[C@@H]2O[C@@H]2[C@H]2O[C@H]2C)[C@H](O)[C@H](OCC23C[C@@H]4[C@H](C)CC[C@H]4C4(C=O)CC2C=C(C(C)C)C34C(=O)O)O[C@@H]1C (stereo not given in full),inactive
8,COc1ccc([C@@H]2c3cc4c(cc3C(=O)C(C)C2C)OCO4)cc1OC (stereo not given in full),inactive
9,COc1c(O)cc2c(c1O)C(=O)c1c(coc1C)C2=O,24.1 µM (active)
10,C[C@]12CCC[C@](C)(C(=O)O)[C@@H]1CC[C@@]1(C)c3cocc3CC[C@H]21,inactive
11,C/C(=C\CC[C@@H](C)[C@H]1CC[C@]2(C)C3=CCC4C(C)(C)[C@@H](O)C[C@@H](O)[C@]4(C)C3[C@H](O)C[C@@]12C)CO (stereo not given in full),inactive
12,C=C[C@@]1(C)CC[C@@H]([C@H](C)C(C)=O)O1,inactive
13,CN1CC[C@]2(c3cccc4c3N[C@H]3N(C)CC[C@@]43[C@]34CCN(C)[C@H]3Nc3ccccc34)c3ccccc3N[C@H]12,inactive
14,O=C1CC(c2ccc(O)cc2)Oc2ccccc21 (stereo not given),inactive
15,Cc1cc(C)c(O)c(C(=O)CC2CC(=O)NC(=O)C2)c1,inactive
16,COc1cc2oc3ccccc3c(=O)c2cc1OC,inactive
17,CC[C@H](O)CCCCC[C@@H]1NC(=O)[C@H]2CCCCN2C(=O)[C@H]([C@H](C)CC)NC(=O)[C@H](Cc2cn(OC)c3ccccc23)NC1=O,inactive
18,CC(C)=CCC[C@]1(C)[C@H]2CC(=O)[C@@]3(CO3)[C@@H]1C2,inactive
19,CCCCCC(=O)N[C@@H](CC(C)C)C(=O)N[C@H](C=O)CCC(=O)O (Hexanoyl-Leu-Glu-aldehyde),inactive
20,Cc1occ2c1C(=O)c1c(cc(O)c(O)c1O)C2=O,inactive

row,Structure (SMILES),Potency
1,C=C[C@]1(C)CC[C@@H]([C@H](C)C(=O)/C=C/C(C)(C)O)O1,inactive
2,COc1ccc(-c2oc3cc(OC)cc(OC)c3c(=O)c2O)cc1,inactive
3,CC[C@H]1[C@H](C)[C@H](c2cc(OC)c(OC)cc2OC)[C@@H](C)[C@H](c2cc(OC)c(OC)cc2OC)[C@@]12C=C(OC)C(=O)C=C2OC,inactive
4,C/C=C(/C)c1cc(O)c(C)c2c1Oc1cc(O)cc(C)c1C(=O)O2,inactive
5,CC[C@H]1[C@@H](C)[C@@H](c2cc(OC)c(OC)cc2OC)[C@H](C)[C@@H](c2cc(OC)c(OC)cc2OC)[C@@]12C=C(OC)C(=O)C=C2OC,inactive
6,CC[C@@H]1[C@H](C)[C@H](c2cc(OC)c(OC)cc2OC)[C@@H](C)[C@H](c2cc(OC)c(OC)cc2OC)[C@]12C=C(OC)C(=O)C=C2OC,inactive
7,C[C@@]1(CCC(=O)Nc2c(O)ccc(C(=O)O)c2O)C(=O)C=C[C@]23C[C@H]4C[C@H](O[C@@]4(C)C2)C31 (stereo not given in full),inactive
8,CC(C)=CC[C@H]1C[C@@]2(CC=C(C)C)C(=O)[C@](CC=C(C)C)(C(=O)C(C(=O)c3ccccc3)=C2O)C1(C)C,inactive
9,C[C@H]1C=C[C@H]2CCCC[C@@H]2[C@H]1C(=O)[C@H]1CC2=C(C(=O)O)CCN2C1=O,inactive
10,C=C(Cl)[C@](Cl)(CBr)CC[C@@H](Br)C(C)(C)Cl,inactive
11,C/C=C/[C@H]1[C@H]2C(=O)c3c(O)c(C)c(O)c(C)c3[C@]1(C(=O)O)C(=O)C=C2C,inactive
12,COc1cc([C@@H]2c3cc4c(cc3C[C@@]3(O[C@@H]5O[C@H](CO)[C@@H](O)[C@H](O)[C@H]5O)COC(=O)[C@H]23)OCO4)cc(OC)c1OC,inactive
13,CC(=O)N[C@H](C)c1nc(/C=C/C=C/C(=O)CC2CC(=O)CC[C@]2(C)O)cs1 (stereo not given in full),inactive
14,CC(C)[C@]12CC[C@@]3(C)[C@H](C)CC[C@H](O)[C@@]3(CC1)c1cc3c(cc12)[nH]c1ccccc13,inactive
15,C=CC(C)(C)C(=O)[C@@H](C)[C@@H]1CC[C@@](C)(C=C)O1,inactive
16,C/C1=C/[C@@H](C)[C@H](O)C/C=C/CC/C=C/C(=O)O[C@@H]1[C@H](C)C(=O)CCCC1CC(=O)NC(=O)C1,inactive
17,Cc1cc(O)cc2c1C(=O)c1c(O)cc(O)cc1C2=O,inactive
18,CC[C@@H]1C[C@@]2(CC)OC(=O)[C@@]3(CC)[C@H](CC)[C@@H]1[C@@H]23,inactive
19,COc1cc2ccc(=O)oc2c(O)c1O[C@@H]1O[C@H](CO)[C@@H](O)[C@H](O)[C@H]1O,inactive
20,O[C@H]1c2ccccc2-c2c3c(cc4c2[C@@H]1NCC4)OCO3,19.2 µM (active)
